Measured values taken from ChEMBL document CHEMBL1961873, “Compounds: GSK PKIS; Assays: Nanosyn kinase panel” (2012).

Molecular target: T1, NUAK family SNF1-like kinase 1 (Homo sapiens) (UniProt O60285)
T1 sequence (whole entry): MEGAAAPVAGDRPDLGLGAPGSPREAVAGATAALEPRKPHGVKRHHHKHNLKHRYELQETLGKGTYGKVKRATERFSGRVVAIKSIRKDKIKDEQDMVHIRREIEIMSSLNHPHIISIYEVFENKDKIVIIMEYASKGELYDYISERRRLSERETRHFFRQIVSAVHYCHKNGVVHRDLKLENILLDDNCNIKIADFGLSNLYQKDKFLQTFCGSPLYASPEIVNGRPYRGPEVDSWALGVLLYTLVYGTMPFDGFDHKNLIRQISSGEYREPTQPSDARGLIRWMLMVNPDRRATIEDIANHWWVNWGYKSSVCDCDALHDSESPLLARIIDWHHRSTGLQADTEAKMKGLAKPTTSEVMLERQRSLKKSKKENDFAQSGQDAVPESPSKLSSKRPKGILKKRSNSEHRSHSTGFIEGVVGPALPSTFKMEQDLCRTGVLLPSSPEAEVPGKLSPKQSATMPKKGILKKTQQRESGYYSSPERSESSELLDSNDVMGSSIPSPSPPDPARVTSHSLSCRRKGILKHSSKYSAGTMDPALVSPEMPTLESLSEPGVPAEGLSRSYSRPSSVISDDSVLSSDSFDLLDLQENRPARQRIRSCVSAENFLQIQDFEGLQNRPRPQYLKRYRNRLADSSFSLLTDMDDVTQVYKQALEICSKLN
Settings: at 1 µM

| SMILES | inhibition |
| --- | --- |
| COc1ccc(-c2ccncc2)cc1C(N)=O | 5.44% |
| CC(=O)Nc1cccc(C#Cc2cncnc2Nc2ccc(OCc3cccc(F)c3)c(Cl)c2)n1 | 1.97% |
| Cc1ccc(C(=O)NC2CCCCC2)cc1-c1ccc(C(=O)NCC2CC2)cc1 | 2.62% |
| COc1ccc(-c2nn3ncccc3c2-c2ccnc(Nc3ccc(Cl)c(C(F)(F)F)c3)n2)cc1 | -2.34% |
| CC1=C(C(=O)Nc2ccc3[nH]ncc3c2)C(c2ccc(F)cc2)NC(=O)N1 (stereo unspecified) | 11.3% |
| COc1cc2ncn(-c3cc(O[C@@H](C)c4ccccc4Cl)c(C(N)=O)s3)c2cc1OC | 22.4% |
| CS(=O)(=O)CCN(CC#N)Cc1ccc(-c2ccc3ncnc(Nc4ccc(OCc5cccc(F)c5)c(Cl)c4)c3c2)o1 | 1.9% |
| O=C1NC(=O)C(c2ccccc2Cl)=C1Nc1cccc(O)c1 | 12.4% |
| COc1ccc(-c2coc3ncnc(N)c23)cc1 | 1.24% |
| CS(=O)(=O)CCNCc1ccc(-c2ccc3ncnc(Nc4ccc(OCc5ccccc5)c(Cl)c4)c3c2)o1 | 1.58% |
| COc1cc2ncn(-c3cc(O[C@H](C)c4ccccc4Cl)c(C(N)=O)s3)c2cc1OC | 71.8% |
| CCn1c(-c2nonc2N)nc2cnc(Oc3cccc(NC(=O)c4ccc(OCCN5CCOCC5)cc4)c3)cc21 | 26.9% |
| CCn1c(-c2nonc2N)nc2c(N3CCCC3)nccc21 | 0.95% |
| Cc1nn(C)c2cc(N(C)c3ccnc(Nc4cccc(S(N)(=O)=O)c4)n3)ccc12 | 64.2% |
| Fc1cccc(COc2ccc(Nc3ncnc4cc(-c5ccc[nH]5)sc34)cc2Cl)c1 | 6.42% |
| CCn1c(-c2nonc2N)nc2c(C#CC(C)(C)O)nc(CN3CCCC3)cc21 | 2.69% |
| O=C1Nc2ccc(C(=O)c3ccco3)cc2C1=Cc1cc(Cl)c(O)c(Cl)c1 | 10.8% |
| CC1=C(C(=O)Nc2ccc3[nH]ncc3c2)C(c2ccc3ccccc3c2)CC(=O)N1 (stereo unspecified) | 43.5% |
| Fc1cccc(COc2ccc(Nc3ncnc4sc(-c5cccs5)cc34)cc2Cl)c1 | 7.65% |

Molecular target: T2, Serine/threonine-protein kinase BRSK1 (Homo sapiens) (UniProt Q8TDC3)
T2 sequence (whole entry): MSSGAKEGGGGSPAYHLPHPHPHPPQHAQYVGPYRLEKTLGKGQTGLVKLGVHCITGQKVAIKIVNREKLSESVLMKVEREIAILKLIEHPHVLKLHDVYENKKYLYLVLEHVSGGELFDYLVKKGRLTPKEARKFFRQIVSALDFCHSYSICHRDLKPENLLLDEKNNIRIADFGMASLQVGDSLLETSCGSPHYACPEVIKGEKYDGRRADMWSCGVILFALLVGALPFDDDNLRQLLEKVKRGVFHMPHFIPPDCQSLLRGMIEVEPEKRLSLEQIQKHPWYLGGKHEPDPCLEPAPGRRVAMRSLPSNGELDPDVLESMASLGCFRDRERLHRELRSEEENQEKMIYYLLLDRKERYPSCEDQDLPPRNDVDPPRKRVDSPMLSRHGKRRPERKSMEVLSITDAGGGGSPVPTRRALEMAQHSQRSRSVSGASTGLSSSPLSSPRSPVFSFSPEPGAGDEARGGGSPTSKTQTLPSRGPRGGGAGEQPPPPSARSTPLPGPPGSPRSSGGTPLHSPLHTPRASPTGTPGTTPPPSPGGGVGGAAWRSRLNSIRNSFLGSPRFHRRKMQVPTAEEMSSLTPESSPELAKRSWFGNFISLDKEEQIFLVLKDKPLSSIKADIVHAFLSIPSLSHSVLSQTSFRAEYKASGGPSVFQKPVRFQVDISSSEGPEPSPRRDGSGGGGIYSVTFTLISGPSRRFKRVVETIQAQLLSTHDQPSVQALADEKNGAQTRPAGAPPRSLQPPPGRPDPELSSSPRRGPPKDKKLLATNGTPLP
Settings: at 0.1 µM

| SMILES | inhibition |
| --- | --- |
| CCCN1CCC(Oc2cc(Nc3nc(Nc4cccc(F)c4C(N)=O)c4cc[nH]c4n3)c(OC)cc2Cl)CC1 | 0.4% |
| COc1cc(C)c(NC(=O)CN(C)C)cc1Nc1nc(Nc2cccc(F)c2C(N)=O)c2cc[nH]c2n1 | 1.09% |
| CC1=C(C(=O)Nc2ccc3[nH]ncc3c2)C(c2ccc(Cl)c(Cl)c2)CC(=O)N1 (stereo unspecified) | 1.14% |
| CCn1c(-c2nonc2N)nc2cncc(C(=O)N3CC[C@H](N)C3)c21 | 1.37% |
| NS(=O)(=O)c1ccc(N/N=C2\C(=O)Nc3ccc(C(=O)NCCc4c[nH]cn4)cc32)cc1 | 21.6% |
| CCCN1CCC=C(c2ccc(Nc3nc(Nc4ccccc4C(N)=O)c4cc[nH]c4n3)c(C)c2)C1 | 3.51% |
| CCn1c(-c2nonc2N)nc2cncc(C(=O)N3CCNCC3)c21 | 2.38% |
| Nc1nc(-c2ccc3c(c2)C(=Cc2cc(Br)c(O)c(Br)c2)C(=O)N3)cs1 | 1.06% |
| COc1ccc2cc(-c3c(-c4ccncc4)nc(-c4ccc([S+](C)[O-])cc4)n3C)ccc2c1 (stereo unspecified) | 1.67% |
| CC(C)=Cc1cccc2c1/C(=N/Nc1ccc(S(N)(=O)=O)cc1)C(=O)N2 | 7.32% |
| CS(=O)(=O)CCNCc1nc(-c2ccc3ncnc(Nc4ccc(F)c(Cl)c4)c3c2)cs1 | 0.92% |
| NC(=O)c1ccc(-c2nc(-c3ccccn3)c(-c3ccc4c(c3)OCO4)[nH]2)cc1 | -0.32% |
| COC(=O)Nc1nc2cc(Oc3cccc(NC(=O)Nc4cc(C(F)(F)F)ccc4F)c3)ccc2[nH]1 | 1.74% |
| Cc1nnc(-c2ccc(C)c(-c3ccc(C(=O)Nc4cccc(C#N)c4)cc3)c2)o1 | 0.93% |
| COc1ccc(-c2ccncc2)cc1C(N)=O | 3.31% |
| CC(=O)Nc1cccc(C#Cc2cncnc2Nc2ccc(OCc3cccc(F)c3)c(Cl)c2)n1 | -1.43% |
| Cc1ccc(C(=O)NC2CCCCC2)cc1-c1ccc(C(=O)NCC2CC2)cc1 | 2.63% |
| COc1ccc(-c2nn3ncccc3c2-c2ccnc(Nc3ccc(Cl)c(C(F)(F)F)c3)n2)cc1 | 1.4% |
| CC1=C(C(=O)Nc2ccc3[nH]ncc3c2)C(c2ccc(F)cc2)NC(=O)N1 (stereo unspecified) | 1.49% |
| COc1cc2ncn(-c3cc(O[C@@H](C)c4ccccc4Cl)c(C(N)=O)s3)c2cc1OC | 8.66% |
| CS(=O)(=O)CCN(CC#N)Cc1ccc(-c2ccc3ncnc(Nc4ccc(OCc5cccc(F)c5)c(Cl)c4)c3c2)o1 | 0.56% |
| O=C1NC(=O)C(c2ccccc2Cl)=C1Nc1cccc(O)c1 | 1.18% |
